# IL-1B inflam inh = qHTS for Inhibitors of Inflammasome Signaling: IL-1-beta AlphaLISA Primary Screen; activity change, % at 57.5 µM; 360,000 tested, 4.7% active; THP-1 LPS/ATP IL-1B secretion, AlphaLISA, 16 h; hits give low values; in the data active = activity change below about -50%; inconclusive = mostly about -30% to -49%; note: % is set by controls: 0 for no effect and ±100 for the full control effect
#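 THP-1 cells pretreated 1 hr with compounds (up to 57.5 uM final), then stimulated with LPS (250 ng/mL final) plus ATP (1.25 mM final); secreted IL-1B measured by AlphaLISA after 16 hr, decreased signal indicating inhibition.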
# HepG2 tox = qHTS for Inhibitors of TGF-b: Cytotox Counterscreen | 410,000 tested, 0.76% active | HepG2 CAGA-GFP viability, ATP luminescence, 18 h | Potency, µM (doses to about 46.1 µM), for the others: top-dose activity change, negative = cytotoxicity, actives largely listed as cytotoxic | AID 588856, 2011; note: potency is the fitted concentration of half-maximal effect
#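 HepG2 CAGA-GFP cells (1000/well, DMEM with 1% FBS) received compound, then TGF-beta at 500 pg/mL final, and were incubated 18 hours at 37 degrees C. Viability was read by CellTiter-Glo luminescence. Media-only wells were set as complete cell-killing and DMSO as no toxicity.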
# DT40 TDP1 CPT = qHTS for Inhibitors of human tyrosyl-DNA phosphodiesterase 1 (TDP1): qHTS in cells in presence of CPT; Potency, µM (series often up to 46.2 µM), without a hit: at the highest dose activity change, negative = growth inhibition, usual class: inhibitors; AID 686979, 2013; chicken DT40 Tdp1-/-;hTDP1 cells + 20 nM CPT, ATP luminescence, 48 h; 420,000 tested, 12% active; note: potency is the fitted concentration of half-maximal effect; % is set by controls: 0 for no effect and ±100 for the full control effect; nearly all actives have a fitted effect of over 55% in size
#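 Chicken DT40 Tdp1-/- cells complemented with human TDP1, 400 cells/well, exposed to compounds plus 20 nM camptothecin for at least 48 h at 37 C; viability read as ATP content by CellTiter-Glo luminescence.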
# TGFb SMAD3 inh = qHTS for Inhibitors of TGF-b; HepG2 CAGA-GFP TGF-b/SMAD3 reporter, GFP fluorescence, 18 h; TGF-beta stimulated, 500 pg/mL final; Potency, µM (titrated, usually from 46.1 µM), inactives show at the top dose activity, negative = inhibition, usual class: inhibitors; 410,000 tested, 1.2% active; AID 588855, 2011; note: potency is the fitted concentration of half-maximal effect; % is set by controls: 0 for no effect and ±100 for the full control effect; nearly all actives have a fitted effect of over 65% in size
#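 Read-out: total well GFP (ex488/em500-530) summed from mean per-cell fluorescence. Cells: HEPG2 CAGA-GFP, 1% FBS DMEM, 18 h at 37 degrees C with 500 pg/mL final TGF-beta. Unstimulated wells served as the full-inhibition control; stimulated DMSO wells = 0%.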
# TDP1 cell noCPT = qHTS for Inhibitors of human tyrosyl-DNA phosphodiesterase 1 (TDP1): qHTS in cells in absence of CPT; DT40 Tdp1-/- hTDP1 cells, no CPT, ATP luminescence, 48 h; 420,000 tested, 15% active; AID 686978, 2013; Potency, µM (titrated, usually from 46.2 µM), inactives show top-dose activity change, negative = growth inhibition, usual class: inhibitors; note: potency is the fitted concentration of half-maximal effect; % is set by controls: 0 for no effect and ±100 for the full control effect; nearly all actives have a fitted effect of over 55% in size
#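 DT40 Tdp1-/-;hTDP1 cells, no CPT (DMSO vehicle only), 400 cells/well; compounds pin-transferred; ≥48 hr, 37 °C; CellTiter-Glo 30 min RT dark, luminescence read.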
# ASM inhibitor = Inhibitors of Secretory Acid Sphingomyelinase (S-ASM): qHTS; Sphingomyelin phosphodiesterase (Homo sapiens), P17405; Potency, µM (titrated, usually from 57.5 µM), for inactives: at the highest dose activity change, negative = inhibition, most hits filed as inhibitors; placental ASM, HMU-PC fluorogenic substrate, 60 min; 340,000 tested, 0.006% active; note: potency is the fitted concentration of half-maximal effect
# Target sequence (P17405 47-631 limits assumed): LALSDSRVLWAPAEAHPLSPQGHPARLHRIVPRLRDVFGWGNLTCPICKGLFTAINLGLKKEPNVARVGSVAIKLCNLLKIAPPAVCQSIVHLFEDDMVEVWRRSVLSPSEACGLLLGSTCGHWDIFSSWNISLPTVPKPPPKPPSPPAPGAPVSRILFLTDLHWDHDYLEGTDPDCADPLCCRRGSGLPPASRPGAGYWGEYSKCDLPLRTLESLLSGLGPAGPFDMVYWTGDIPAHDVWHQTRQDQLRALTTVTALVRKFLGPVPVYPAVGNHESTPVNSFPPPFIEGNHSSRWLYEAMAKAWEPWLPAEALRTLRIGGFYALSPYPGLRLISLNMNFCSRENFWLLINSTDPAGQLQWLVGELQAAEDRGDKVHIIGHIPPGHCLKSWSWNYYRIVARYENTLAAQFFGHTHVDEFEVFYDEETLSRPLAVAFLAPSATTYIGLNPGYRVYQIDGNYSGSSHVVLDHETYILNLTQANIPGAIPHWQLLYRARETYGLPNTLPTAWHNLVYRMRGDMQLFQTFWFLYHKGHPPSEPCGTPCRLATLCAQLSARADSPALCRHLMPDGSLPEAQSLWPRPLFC
#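 HMU-PC0 cleavage (9 uM final) by human placental ASM, 60 min at 37 °C following 10 min compound exposure at RT; stopped at pH 10, fluorescence Ex 386/Em 447 nm.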
# The depositor's hits bear a star; ? = inconclusive; nt = no result shown. An excerpt weighted towards active compounds, which were near 19% of everything screened. Unless noted, calls come from the whole dose curve; as a rule, active = well fitted curve in the direction sought with a large enough effect; inconclusive = small, poorly fitted or top-dose-only effect, or another doubt; inactive = no such curve, though single readings can be large; an effect the other way counts as inactive or inconclusive.
SMILES,IL-1B inflam inh,HepG2 tox,DT40 TDP1 CPT,TGFb SMAD3 inh,TDP1 cell noCPT,ASM inhibitor
Cc1ccc(CN2CCC(NC(=O)c3ccccc3)CC2)cc1,0,-19%,?,-11%,18µM*,-1%
O=[N+]([O-])c1cc(Cl)ccc1Sc1cccc2cccnc12,42,-15%,-6%,-1%,-20%,-7%
CCOC(=O)C1CCN(Cc2cccc(OCc3ccccc3)c2)CC1,27,-3%,-16%,-12%,-4%,2%
Cc1cc(F)c(F)c(C(=O)N2C(C)CCCC2C)c1Cl (stereo unspecified),48,-7%,?,4%,?,2%
COC(=O)[C@@]12CCCCN1[C@H](c1ccc(SC3CCCCC3)c(OC)c1)[C@@H]1C(=O)N(C)C(=O)[C@@H]12,-25,-35%,?,?,?,-6%
CCOc1ccc(-n2c(SCC(N)=O)nc3c([nH]c4ccccc43)c2=O)cc1,52,-4%,13µM*,-1%,?,-4%
CC#CCN(CC#CC)S(=O)(=O)c1ccc(S(=O)(=O)N2CCOCC2)cc1,8,1%,?,-21%,16µM*,1%
CCc1ccccc1Nc1cc(C(=O)NC(C)c2ccccc2)c2ccccc2n1 (stereo unspecified),nt,-24%,29µM*,?,?,nt
CCNc1nc(NCC)n2c(SCC(=O)Nc3ccc(C)c(C)c3)nnc2n1,7,-5%,-2%,8%,-10%,-3%
Cc1ccc2oc(=O)c3cnn(CC(=O)N4CCN(c5ccccc5F)CC4)c3c2c1,nt,-17%,?,-20%,21µM*,nt
Fc1ccccc1N1CCN(Cc2nc(-c3ccccc3)no2)CC1,15,4%,-12%,1%,-16%,-1%
O=C(NCc1nnc2n1CCN(Cc1cc(F)cc(F)c1)CC2)c1cccc(F)c1,nt,nt,4.1µM*,nt,4.6µM*,nt
COCCCNC(=O)C[C@H]1C[C@H](C(=O)N(C(C)C)C(C)C)[C@@]2(C)c3[nH]c4ccc(Cl)cc4c3CCN2C1=O,5,-25%,12µM*,?,8.2µM*,-3%
N#C/C(=C(/O)COC(=O)c1cccnc1Cl)c1nc2ccccc2[nH]1,59,-14%,18µM*,2%,23µM*,4%
O[C@@H]1C[C@H](c2ccccc2)N(CC2CCCCC2)C[C@H]1n1cc(C2CC2)nn1,5,-17%,-4%,-15%,?,nt
Cc1cc(OC(=O)c2ccc3ccccc3c2)c([N+](=O)[O-])c(=O)[nH]1,9,-2%,24%,-2%,2%,2%
O=C(c1ccccc1)N(Cc1ccccc1)Cc1ccccc1,-6,-6%,?,0%,?,1%
NC(=S)N=Nc1c(O)[nH]c2c(Cl)cc(Cl)cc12,?,-21%,16µM*,0%,4.6µM*,-18%
O=C(CNC(=O)[C@@H]1Cc2ccccc2CN1)NCc1ccco1,-6,6%,-4%,-5%,10%,-1%
CSc1ncccc1C(=O)OCC(=O)NC1CC1,8,0%,0%,-9%,-1%,2%
Cc1cccn2c(=O)nc(SCC(=O)NCCc3ccccc3)nc12,8,0%,-2%,24%,-11%,nt
COc1ccc(-c2cn3nc(N4CCC(C(=O)Nc5ccccc5OC)CC4)sc3n2)cc1,nt,-17%,?,0%,?,nt
Cc1ccc2oc(C(=O)N3CCN(Cc4nccn4C)CC3)c(C)c2c1,-21,-11%,-10%,27%,9%,-3%
COc1ccc(CCn2c(=S)[nH]c3cc(C(=O)N4CCOCC4)ccc3c2=O)cc1OC,42,-13%,?,10%,18µM*,4%
CCC(CC)C(=O)Nc1nnc(S(=O)(=O)Nc2ccc(OC)cc2)s1,10,-11%,-1%,-2%,15%,-10%
SMILES,IL-1B inflam inh,HepG2 tox,DT40 TDP1 CPT,TGFb SMAD3 inh,TDP1 cell noCPT,ASM inhibitor
Cc1cccc(C(=O)NNC(=O)C2CCN(C(=O)OC(C)(C)C)CC2)c1,1,-2%,-5%,27%,27%,0%
CCCCn1c(-c2cccnc2)nc2cc3[nH]c(=O)c(C(C)C)nc3cc21,4,-22%,18µM*,1%,15µM*,479%
C=CCc1c(C)nc2nc(SCC(=O)Nc3cccc(Cl)c3)nn2c1C,nt,3%,21µM*,-5%,-92%,nt
Cc1ccc(C)c(NC(=O)COc2coc(CN3CCc4ccccc43)cc2=O)c1,-18,-18%,-84%,?,12µM*,0%
COc1ccc(C2CC(c3ccc4ccccc4c3OC(C)=O)=NN2C(C)=O)cc1 (stereo unspecified),-26,-25%,10µM*,?,9.2µM*,-7%
O=C(CSc1nc2ccc(Nc3nc(N4CCOCC4)nc(N4CCOCC4)n3)cc2s1)Nc1ccccc1Cl,0,4%,21µM*,-23%,?,-1%
O=C(NCCOc1ccc(F)cc1)c1ccccc1SCc1ccccc1,-108*,-1%,-26%,0%,?,-1%
CN(C)CCCSc1nc2ccccc2s1,9,-25%,?,4%,3%,-1%
Cc1cccc(NC(=O)c2nc[nH]c2C(=O)Nc2cccc(C)c2)c1,3,-3%,?,16%,10µM*,-1%
COc1ccc(Cl)cc1-c1cc(C(=O)Nc2ccc(Br)cc2)[nH]n1,?,-14%,?,?,?,nt
COc1ccc(CNCC(=O)Nc2ccccc2-n2cccc2)cc1,11,-12%,8.2µM*,-23%,6.5µM*,-3%
CCOC(=O)Nc1cccc(OCC(=O)Nc2ccc3c(c2)CCC3)c1,11,-47%,?,?,23µM*,-3%
CCOC(=O)C1(CCOC)CCN(Cc2nc(C(C)C)cs2)CC1,38,-13%,?,18%,26µM*,-1%
Cc1c(Br)cnc2ccccc12,nt,-8%,11%,0%,5%,nt
COc1ccc(C(N)c2csc(NC(=O)Nc3ccccc3C(C)(C)C)n2)cc1 (stereo unspecified),-29,-54%,?,?,?,nt
